Screens (PubChem BioAssay)
SENP6 inh: blocks the human protease SENP6 | Q9GZR1 | Recombinant SENP6 catalytic domain, aminoluciferin luminescence | inhibition, % at 10 µM | hit rate 1.8% among 330,000;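 active means inhibition above about 50% at the single tested dose, limit read from the data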;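 further: plate controls were DMSO wells with enzyme for no effect and DMSO wells lacking enzyme for full effect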
Target sequence (Q9GZR1 628-1112 limits assumed): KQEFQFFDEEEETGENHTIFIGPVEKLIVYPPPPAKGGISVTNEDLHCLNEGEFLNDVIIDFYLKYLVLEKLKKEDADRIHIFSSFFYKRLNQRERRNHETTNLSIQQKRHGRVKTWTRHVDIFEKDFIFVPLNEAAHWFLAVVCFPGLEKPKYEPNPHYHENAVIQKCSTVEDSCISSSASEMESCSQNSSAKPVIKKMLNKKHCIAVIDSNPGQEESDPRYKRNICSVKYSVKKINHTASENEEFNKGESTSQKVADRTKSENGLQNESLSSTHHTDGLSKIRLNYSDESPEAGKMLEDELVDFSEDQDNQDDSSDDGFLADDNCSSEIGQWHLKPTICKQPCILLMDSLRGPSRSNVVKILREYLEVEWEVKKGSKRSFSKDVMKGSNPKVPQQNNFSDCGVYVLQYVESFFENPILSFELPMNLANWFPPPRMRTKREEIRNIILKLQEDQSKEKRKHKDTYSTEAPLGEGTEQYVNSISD
SENP7 inh: SENP7 protease inhibition. AID 434973. Q9BQF6. recombinant SENP7, Z-RLRGG-aminoluciferin luminescence, 40 min. hit rate 1.5% among 330,000. inhibition, % at 5 µM;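 active means inhibition above about 50% at the single test dose, limit read from the data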;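 further: plate controls were DMSO with enzyme for no effect and no enzyme buffer wells for full effect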
SENP8 block-1: blocks human SENP8 cleavage of Nedd8 substrate; Q96LD8; recombinant SENP8, Nedd8 substrate fluorescence; inhibition, % at 20 µM; hit rate 0.64% among 360,000; in the data active means inhibition mostly above about 40%, no sharp cut-off; inactive means mostly below about 27%
Platelet DG rel: platelet dense granule release activity | hit rate 0.22% among 300,000 | human platelet-rich plasma, SFLLRN dense granule ATP release, luminescence | inhibition, %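 (compounds screened at 7.5 µM in platelet-rich plasma)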;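 active means mean replicate score, as percent of positive control, at or above 50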
SENP8 block-2: inhibitors of human SENP8 protease. Q96LD8. purified SENP8, Z-RLRGG-aminoluciferin cleavage, luminescence. inhibition, % at 10 µM. hit rate 1.2% among 330,000. AID 2540; in the data active means inhibition above about 50%
* marks the source's active call; other numbers are inactive results; · = not tested or not shown. Most compounds without a hit are left out; they make up all but 2.4% or so of the library.

SMILES	SENP6 inh	SENP7 inh	SENP8 block-1	Platelet DG rel	SENP8 block-2
CC(C)(C)NC(=O)c1ccc2c(c1)CCO2	3	0	16	0	0
CC(=O)Oc1ccc2oc(-c3ccccc3)c(C(N)=O)c2c1	1	4	·	-6	3
N#Cc1ccsc1NC(=O)COC(=O)c1ccc(NC(N)=O)cc1	50	69*	-2	-5	73*
COc1ccc(C(c2nnnn2CC2CCCO2)N2CCN(c3ccc(F)cc3)CC2)cc1 (configuration not stated)	-20	2	14	11	-2
O=C1OCC/C1=C\NCCCN/C=C1\CCOC1=O	·	·	6	·	·
CC(=O)Nc1cccc(NC(=O)c2ccccc2Cl)c1	·	·	-2	·	·
Cc1ncc(CN2CCC(N3CCC(C(=O)N4CCCC4)CC3)CC2)s1	-10	3	-1	55*	-7
O=S(=O)(Nc1cc(Sc2ncn[nH]2)c(O)c2ccccc12)c1ccccc1	79*	72*	31	·	25
Cc1cc2nc(N3C(=O)CNC3=S)sc2cc1C	95*	96*	-8	-2	95*
O=C(CCNC(=O)c1ccc([N+](=O)[O-])cc1)NC1CCCCCC1	4	9	24	·	1
CCOc1ccc(C(=O)Nc2cccc([N+](=O)[O-])c2)cc1Br	8	56*	15	16	-1
O=C(Nc1ccc([N+](=O)[O-])cc1)C(=O)Nc1cccc(C(=O)O)c1	99*	99*	5	83*	97*
CCN(CC)c1ccc(C2=NNC(=O)CC2C)cc1[N+](=O)[O-] (configuration not stated)	-11	-6	29	55*	-7
COc1ccc(CNC(=O)c2ccc3c(c2)N(C)CCS3)cc1	-10	-5	-398	0	-2
CCOC(=O)CC1C(=O)NCCN1c1nc2ccc(C)cn2c(=O)c1/C=C1\SC(=S)N(CC(C)C)C1=O (configuration not stated)	-4	12	48*	4	-2
CC(C)C(=O)Nc1nc2cc3c(cc2s1)OCCO3	33	27	22	4	-1
N#C/C(=C\c1ccccn1)c1nc2ccccc2s1	27	-8	-329	2	-4
O=C(CCNC(=O)C1CCN(S(=O)(=O)c2ccccc2)CC1)NCc1ccc(Cl)c(Cl)c1	3	-3	3	58*	-1
CC(=O)Nc1ccc(CN(C)c2c(C)nc3ccc(C(=O)N4CCN(C(C)=O)CC4)cn23)cc1	·	·	6	·	·
CC1CC(=O)c2c(cc3c(-c4c(O)cc(O)c5c(O)c6c(cc45)OC(C)CC6=O)c(O)cc(O)c3c2O)O1 (configuration not stated)	41	26	71*	5	22
CCOc1cc(-c2nc3ccccc3s2)ccc1O	27	11	-421	-10	4
N#CC1=C2SCN(Cc3ccccc3)CN2C(=O)CC1c1ccccc1F (configuration not stated)	4	2	-48	-6	13
Cc1ccc2oc(/N=C(\N)NC(=O)C(C)(C)C)nc2c1	37	65*	-2	24	36
CS(=O)(=O)c1[nH]nc(-c2ccccc2)c1C#N	-15	11	13	-10	-9
COCC1CCN(Cc2c(C(=O)N3CCOCC3)nc3c(C)cccn23)C1 (configuration not stated)	·	·	-25	·	·
SMILES	SENP6 inh	SENP7 inh	SENP8 block-1	Platelet DG rel	SENP8 block-2
COc1ccc(C2=NN(C(=O)CSC3=NN4CCCC(=O)N=C4S3)C(c3cccc(OC)c3OC)C2)cc1 (configuration not stated)	-2	-1	4	74*	-1
COc1ccc(C(=O)Nc2ccc([N+](=O)[O-])cn2)cc1OC	-2	2	13	8	-10
CN1C(=O)/C(=C/c2ccc(O)c([N+](=O)[O-])c2)N(C)C1=S	91*	83*	26	9	87*
COc1cc([N+](=O)[O-])ccc1NC(=O)NNC(=O)c1sccc1C	3	3	17	0	5
Cn1ncc(Cl)c1C(=O)Nc1nc2ccc(Cl)cc2s1	98*	98*	-56	25	-5
COc1cc(/C=C2\SC(=O)N(Cc3ccc(Cl)cc3)C2=O)cc([N+](=O)[O-])c1O	·	·	31	·	·
O=[N+]([O-])c1ccc(N/N=C/c2ccc(O)c(O)c2O)c(S(=O)(=O)N2CCOCC2)c1	38	16	90*	3	15
CC(C)(C)c1ccc(C(=O)NC(=S)NNC(=O)c2cccs2)cc1	·	·	18	52*	·
COc1ccc(C(=O)Nc2ccc3c(c2)OCCO3)cc1[N+](=O)[O-]	14	8	19	-5	-2
COc1cccc(-c2csc(N3CCN(CC(=O)NNC(=O)c4ccc(Cl)cc4)CC3)n2)c1	-9	-7	2	1	-6
CCOC(=O)C1=C(C)NC(=O)NC1	-6	3	22	60*	-1
Cc1cc(=O)c2c(o1)C(=O)c1occc1C2=O	·	·	75*	·	·
Cc1cc(-c2nnc(CCC(=O)NC(C)c3cccc4ccccc34)o2)no1 (configuration not stated)	-20	-4	11	50*	3
Cc1ccc(-c2c(C#N)c(N)n(-c3ccccc3)c(=O)c2C#N)cc1	6	-11	-48	54*	-7
CCOC(=O)C(=CNc1nc(-c2ccc3ccccc3c2)cs1)C(=O)OCC	-34	7	-284	-6	13
Cn1c(=N)n(CC(=O)c2ccccc2)c2ccccc21	32	8	6	22	26
CCNC(=O)[C@H]1O[C@@H](n2cnc3c(N)nc(NCCc4ccc(CCC(=O)O)cc4)nc32)[C@H](O)[C@@H]1O	-4	7	8	109*	10
O=C(N/N=C/c1ccccc1[N+](=O)[O-])c1ccc2c(c1)OCCO2	71*	46	-42	41	43
Cc1ccc(OCC(=O)NNC(=O)c2ccco2)c(C)c1	-9	5	1	-2	1
O=C1NC(c2ccc(Cl)c([N+](=O)[O-])c2)Nc2ccccc21 (configuration not stated)	-7	8	6	5	-5
CSc1nc2sc(-c3ccccc3)cc2c(=O)n1N	95*	98*	-111	115*	94*
COc1ccc(C(=O)CN2Cc3ccccc3C2=N)cc1	6	-1	6	12	2
Cc1cc(C)cc(N=Cc2[nH]c3ccc(Br)c(Cl)c3c2O)c1	·	·	11	3	·
O=[N+]([O-])c1ccccc1N=Nc1ccc(O)cc1O	·	·	65*	·	·
COc1ccc(C(=O)NCc2ccc(F)cc2)cc1S(=O)(=O)N1CCCC1	2	0	9	·	-8
Clc1ccc(OCc2nc3ccccc3[nH]2)cc1	72*	82*	-3	4	56*
C/C(=N/Nc1ccc(C(=O)c2c(C)cc3ccccn23)cc1[N+](=O)[O-])c1ccc(O)cc1	·	·	50*	·	·
O=C(Nc1cnc2ccccc2c1)c1ccco1	70*	70*	4	·	43
Cc1c(Cl)cccc1N1C(=O)CC(Sc2ccccc2N)C1=O (configuration not stated)	·	·	9	·	·
